Assay outcomes (PubChem)
ROS inducer: ROS inducers in U2OS cancer cells, primary screen, cell-based, H2DCF-DA fluorescence | U2OS ROS induction | ROS induction (% of piperlongumine), % at 10 µM | hit rate 2% among 46,000 | AID 624156, 2012; in the data active = ROS induction above about 79%, passing the limit was not always enough
Numbers stand for hits; . = inactive. This excerpt belongs to a sample that is enriched for hits.

SMILES | ROS inducer
COCCn1c(C)cc(C=C2C(=O)N(C)C(=S)N(C)C2=O)c1C | .
CC(C(=O)O)(c1ccccc1)c1ccccc1 | .
Cc1cc(/C=C(/C#N)S(C)(=O)=O)c2c(C)ccc(C(C)C)cc1-2 | 85.4
CC1(c2ccccc2)CC(C)(C)N(C(=O)CSc2ncn[nH]2)c2ccccc21 (configuration not stated) | .
CC1CCc2sc(NC(=O)C(Cc3ccccc3)Cc3ccccc3)c(C#N)c2C1 (configuration not stated) | .
O=C(COc1ccc([N+](=O)[O-])cc1)Nc1cccnc1 | .
C[C@@H]1CN([C@H](C)CO)C(=O)Cc2cc(NC(=O)Nc3ccc4c(c3)OCO4)ccc2O[C@@H]1CN(C)C | .
FC(F)(F)c1cccc(/C=N/n2cnnc2SCc2ccccc2)c1 | .
CC(=O)NC(C)c1nc2ccccc2n1Cc1ccccc1 (configuration not stated) | .
Cc1ccc(S(=O)(=O)Nc2ccc3c(c2)C(=O)N([C@H](C)CO)C[C@H](C)[C@@H](CN(C)S(=O)(=O)c2c(C)noc2C)OCCCC[C@@H](C)O3)cc1 | .
O=C(CSc1nc2c(c(=O)n1Cc1ccccc1)SCC2)NC1CCCC1 | .
Cc1cccc(-n2cnc3cc(C(=O)NCCC4=CCCCC4)ccc32)c1 | .
COc1ccc([Si](C)(C)[C@@H]2[C@@H](CCn3cc(CCO)nn3)O[C@]3(C(=O)N(C)c4ccccc43)[C@H]2C)cc1 | .
Cc1ccc2nc3ccc(NCc4ccccc4)nn3c(=O)c2c1 | .
C[C@@H]1CN([C@@H](C)CO)C(=O)CCCn2nncc2CO[C@H]1CN(C)C(=O)Nc1ccc(N2CCCCC2)cc1 | .
CCCCC(=O)N1c2ccccc2NC2=C(C(=O)CCC2)C1c1ccccc1 (configuration not stated) | .
COc1ccccc1NC(=O)c1ccccc1NC(=O)CCc1ccccc1 | .
COc1ccc2[nH]c3c(=O)n(CC(=O)NC4CCCCCC4)c(=S)[nH]c3c2c1 | .
CC1CCCCC1NC(=O)c1cnn2c(C(F)(F)F)cc(-c3ccccc3)nc12 (configuration not stated) | 134
C[C@H](CO)N1C[C@H](C)[C@@H](CN(C)C(=O)Nc2ccc(C(F)(F)F)cc2)OCc2cnnn2CCCC1=O | .
O=C(CSc1ncccc1C(=O)N1CCC(Cc2ccccc2)CC1)c1ccccc1 | .
Nc1nnnn1/N=C\C=C\c1ccccc1 | .
C[C@@H]1CN([C@@H](C)CO)C(=O)Cc2cc(NC(=O)NC3CCCCC3)ccc2O[C@@H]1CN(C)Cc1ccc(-c2ccccc2)cc1 | .
O=C(NC1CCCCCC1)C1CC1 | .
C[C@H]1CN([C@@H](C)CO)C(=O)c2cccc(NC(=O)Nc3ccccc3)c2O[C@@H]1CN(C)S(=O)(=O)c1ccccc1 | .
SMILES | ROS inducer
COc1ccc(/C=N/NC(=O)c2cccc(C(=O)NO)c2)cc1O | .
C[C@H](CO)N1C[C@H](C)[C@H](CN(C)C(=O)Nc2ccc3c(c2)OCO3)Oc2ncc(-c3cccc(F)c3)cc2C1=O | .
COCCOC(=O)N1C(=O)[C@@]2(c3cc(C#CC4(O)CCCCCC4)ccc31)[C@H](c1ccc(O)cc1)N1[C@H](c3ccccc3)[C@H](c3ccccc3)OC(=O)[C@H]1[C@@H]2C(=O)N1CCN(c2ncccn2)CC1 | .
Cc1ccc(C)c(Cc2c(C)nc3c(C(=O)NC4CC4)cnn3c2C)c1 | .
COc1ccc(NC(=O)N(C)C[C@@H]2OCCCC[C@@H](C)Oc3ccc(NC(=O)Nc4ccc5c(c4)OCO5)cc3C(=O)N([C@H](C)CO)C[C@@H]2C)cc1 | 118
N#CCNC(=O)c1ccc(-c2ccccc2)cc1 | .
CCC1=NC(C(F)(F)F)(C(F)(F)F)C2=C(CC(C)(C)CC2=O)N1Cc1ccccc1 | 120.4
Cc1ccc(-c2nnc3c4ccccc4c(C)nn23)cc1S(=O)(=O)NC(C)c1ccccc1 (configuration not stated) | .
C[C@H]1CN([C@@H](C)CO)C(=O)Cc2cc(NS(=O)(=O)c3cn(C)cn3)ccc2O[C@H]1CN(C)C(=O)Nc1cccc2ccccc12 | 121
CCOc1ccc2nc(SCC(=O)N3CCOCC3)sc2c1 | .
COc1ccc([Si](C)(C)[C@H]2[C@H](CCn3cc(CCO)nn3)O[C@@]3(C(=O)N(c4ccccc4)c4ccccc43)[C@@H]2C)cc1 | .
C[C@H](CO)N1C[C@H](C)[C@@H](CN(C)Cc2ccc(Oc3ccccc3)cc2)Oc2ccc(NC(=O)NC3CCCCC3)cc2C1=O | 87
COc1ccc(-c2cc(C(=O)NC3CCCC3)c3ccccc3n2)cc1 | .
COc1cccc(NC(=O)N(C)C[C@H]2OCc3cn(nn3)CCCC(=O)N([C@H](C)CO)C[C@H]2C)c1 | .
